The text below walks through data of ChEMBL document CHEMBL3988442, “University of Dundee, Small-Polar-MMV Screening Library” (2021).

SMILES strings stand for the structures.

The target of the assay is T1, Arginase-2, mitochondrial (Homo sapiens) (UniProt P78540).
T1 sequence (whole entry): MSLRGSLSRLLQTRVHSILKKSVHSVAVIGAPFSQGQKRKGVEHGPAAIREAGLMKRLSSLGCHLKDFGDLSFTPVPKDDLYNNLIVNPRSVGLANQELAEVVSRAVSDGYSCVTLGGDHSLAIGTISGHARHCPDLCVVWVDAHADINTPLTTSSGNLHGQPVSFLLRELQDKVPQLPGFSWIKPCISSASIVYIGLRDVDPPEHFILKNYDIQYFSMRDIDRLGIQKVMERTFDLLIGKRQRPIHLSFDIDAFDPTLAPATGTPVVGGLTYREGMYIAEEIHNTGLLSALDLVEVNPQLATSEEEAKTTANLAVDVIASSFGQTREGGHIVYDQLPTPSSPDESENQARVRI
As to the kind of experiment: in vitro enzyme assay to detect the production of urea directly proportional to the activity of Arginase II. On the set-up: scale not given: in the data most compounds retested in dose-response had high values. As to conditions: 33.3 µM. The assay is classed as functional.
As for `Cc1cccc(CN2C(=O)CCC23CCN(Cc2cccn2C)CC3)n1`, the Percent Effect is 0.457%.
On to `CN(C(=O)CN1CCOC(Cn2cccn2)C1)c1nccs1` (centres undefined), for which the Percent Effect was -4.71%.
In the case of `c1cc(-c2nc(CN3CCn4c(nnc4C4CC4)C3)cs2)cs1` it was -1.64%; in that of `CS(=O)(=O)NCC1CCCN(C(=O)COCC(F)(F)F)C1` (centres undefined), 2.87%.
For `COc1ccc(-c2nc(CN3CCc4c(ncn4C)C3)cs2)cc1`, the Percent Effect came to 0.41%.
As to `Cc1cccc(CN2CCC3(CCN(c4ccccn4)C3)C2=O)c1` (centres undefined), the Percent Effect is -0.913%.
The value for `CCCC(C)C(=O)N1CCC(n2cccc2C(=O)OC)CC1` (centres undefined) was 1.43%; that for `O=C(NCC1CCOC1)Nc1ccc(OCC(F)(F)F)nc1` (centres undefined) was 8.2%; that for `Cc1ncc(-c2ccnc(N3CCN(C)CC3)n2)c(-c2cccnc2)n1` was -39.9%.
As to `Cc1cc(OCC(=O)N2CCCC(c3noc(C)n3)C2)no1` (centres undefined), the Percent Effect stood at 4.88%.
In the case of `COc1ccc(OCCN(C)C(=O)NC(C)c2nncn2C)cc1` (centres undefined) it was 5.76%; in that of `CCc1ccsc1C(=O)N1CCN(C(=O)CC(F)(F)F)CC1`, 1.02%.
In the case of `CC(C(=O)N1CCCC1)N1CCC(c2nccn2Cc2cscn2)CC1` (centres undefined), the Percent Effect was 5.94%.
Regarding `CCC(=O)N1CCC(O)(c2ncc(OC)nc2OC)CC1`, the Percent Effect was 3.1%.
For `O=C(c1cc(Cl)c2c(c1)OCCO2)N1CCCC(n2cncn2)C1` (centres undefined), the Percent Effect is 1.77%.
As for `CN(C)CC1CN(Cc2nnc(-c3ccccc3Cl)o2)CCO1` (centres undefined), the Percent Effect came to 1.77%.
`Cc1ccc(OCC(O)CN2CCC(Cn3cccn3)CC2)cc1` (centres undefined): the Percent Effect was determined as 4.3%.
The value for `COCCN1CCCN(C(=O)NC(C)Cn2ccnc2)CC1` (centres undefined) was -4.71%.
`CCc1nc(C2CCCN2C(=O)c2ccoc2C)no1` (centres undefined): the Percent Effect is 5.74%.
The value for `COc1cc(CNCc2ccc(NC(=O)NC(C)C)cc2)cc(OC)c1` was 10.4%.
In the case of `Cc1cc(NC(=O)N(CC2CCOC2)C2CC2)no1` (centres undefined) it was 2.22%.
Consider `COc1ccc(F)cc1C(=O)N(C)Cc1cc(C)on1`, for which the Percent Effect is -0.41%.
Turning to `CN(C)C(=O)N1C[C@H]2CCC[C@@]2(COc2ccccn2)C1`, the Percent Effect was -6.07%.
For `COc1ncc(C2CC(=O)NCc3nc4ccccn4c32)cn1` (centres undefined), the Percent Effect was 1.75%.
In the case of `Cn1nc2c(cc1=O)CN(Cc1nc(C(C)(C)C)no1)CC2` it was 4.88%; in that of `Fc1cnc(N2CCOCC3(CCCN(c4nncs4)C3)C2)nc1` (centres undefined), -5.26%; in that of `CN1CCCn2c(nc(CNC(=O)c3ccsc3)cc2=O)C1`, 6.07%.
As to `Cc1ccc(-c2nc(CN3CCn4c(nnc4C4CC4)C3)co2)cc1`, the Percent Effect was determined as 0%.
Regarding `O=c1cc(Cn2cncn2)nc2n1CCCN(CC1CC1)C2`, the Percent Effect was -1.22%.
The value for `CC(c1nc(C2CC2)no1)N1CCN(Cc2ccsc2)CC1` (centres undefined) was -1.64%.
In the case of `O=c1c2ccccc2nc2n1C(CSc1ccc(Cl)cc1Cl)CN2` (centres undefined) it was 5.94%; in that of `CCc1cc(O)nc(C2CCCN2C(=O)c2cc(C)no2)n1` (centres undefined), -2.65%.
With `CN(C)C(=O)CCC(=O)NCc1cccnc1-n1cnc2ccccc21`, the Percent Effect was -9.44%.
The value for `CCc1nccn1C1CCCN(C(=O)Cc2ccc(OC)c(F)c2)C1` (centres undefined) was 1.77%; that for `CC(=O)N1C[C@@H](c2ccsc2)[C@@H]2CN(Cc3ccccc3)CC[C@@H]21` was 0.885%; that for `CN(C)CC1CN(Cc2coc(-c3ccccc3Cl)n2)CCO1` (centres undefined) was 2.66%.
Regarding `CCNC(=O)[C@@H]1C[C@@H](NC(=O)Cc2ccncc2)CN1Cc1ccsc1`, the Percent Effect is -0.35%.
In the case of `CC(C)(C)C(O)CN1CCN(C(=O)c2cccc3[nH]ncc23)CC1` (centres undefined), the Percent Effect is -0.41%.
`CC(C)c1cc(N2CCN(c3ccc(O)cc3)CC2)n2nccc2n1`: the Percent Effect was 5.25%.
